# Pf growth 96h – inhibits malaria parasite growth, 96 h. AID 504834. Potency, µM (top dose mostly 28.7 µM), without a hit: at the highest dose activity change, negative = inhibition, hits mostly inhibitors. P. falciparum luciferase reporter growth, 96 h. hit rate 6.9% among 320,000
#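 Parasite growth measured via integrated firefly luciferase reporter in P. falciparum. Infected erythrocytes at 2% hematocrit, 0.05% parasitemia final were treated 96 hours at 37 C under 5% CO2, and luminescence was read.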
# AMA1-RON2 inh – inhibitors of Plasmodium falciparum AMA1-RON2 interaction. AlphaScreen AMA1-biotinylated RON2 peptide binding. Potency, µM (series often up to 58.2 µM), without a hit: top-dose activity change, negative = inhibition, usual class: inhibitors. hit rate 0.2% among 360,000. AID 720542;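 also: 0% = vehicle wells and -100% = peptide control; nearly all actives have a fitted effect of over 45% in size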
#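 AMA1 (3D7) with his tag at 25 nM final met compounds first, then biotinylated RON2 peptide at 25 nM; detection used donor plus acceptor beads, 10 µg/mL apiece, read by AlphaScreen after 30 min at room temperature.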
# HCV inh – HCV inhibition. Huh7.5.1 HCVcc-Cre infection, luciferase reporter, 44 h. hit rate 3.4% among 340,000. Potency, µM (series often up to 41.8 µM), inactives show at the highest dose activity change, negative = inhibition, most hits filed as inhibitors
#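 Seed cells (1,000/well) for 4 h; treat with compound and infect with HCVcc-Cre, moi about 0.5. Incubate 44 h, then detect luciferase activity.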
# Pf growth 48h – P. falciparum growth inhibition at 48 hours (one generation); hit rate 5.9% among 310,000; P. falciparum luciferase growth in erythrocytes, 48 h; Potency, µM (series often up to 28.7 µM), for the others: top-dose activity change, negative = inhibition, actives largely listed as inhibitors
#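 Firefly luciferase activity from engineered P. falciparum reports growth; inhibitors lower the luminescent signal. Cultures contained 2% hematocrit erythrocytes at 0.1% final parasitemia.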
# * hit, by the source's call; i = inactive; ? = inconclusive; nt = not tested or not shown; ! = not active in a repeat. An excerpt weighted towards active compounds, which were near 11% of everything screened. Calls follow the shape of the dose curve; as a rule, active = well fitted curve in the direction sought with a large enough effect; inconclusive = small, poorly fitted or top-dose-only effect, or another doubt; inactive = no such curve, though single readings can be large; an effect the other way counts as inactive or inconclusive. Unless noted, % is scaled to controls: 0 for no effect and ±100 for the full control effect; potency is read from the fitted curve at half-maximal effect.
SMILES,Pf growth 96h,AMA1-RON2 inh,HCV inh,Pf growth 48h
CCN(CC)c1ccc(-c2sc(Nc3ccccc3)n[n+]2-c2ccc(F)cc2)cc1,9.3µM*,105%,-9%,-25%
O=C(Nc1ccncc1)C1CCN(S(=O)(=O)c2cccc(C(F)(F)F)c2)CC1,9.3µM*,-3%,-5%,13µM*
CCc1cc2c(=O)c(-c3ccc4c(c3)OCCO4)c(C)oc2cc1OS(C)(=O)=O,4.1µM*,-8%,?,?
CCC(C)NC(=O)CSc1nc2ccsc2c(=O)n1NC(=O)c1ccccc1 (stereo not drawn),8.3µM*,87%,16%,nt
CC(C)Cn1c(SCC(=O)c2ccc(Cl)s2)nnc1-c1ccco1,12µM*,-13%,-16%,nt
O=C(c1ccco1)N(Cc1ccccc1)c1cccc([N+](=O)[O-])c1,6.6µM*,-7%,-23%,?
CC(C)CC(=O)NC(=S)Nc1ccc(N2CCCC2)c(Cl)c1,?,-17%,-28%,3.3µM*
Cc1cc(Cn2nc(C(=O)NCC3CC3)cc2-c2ccccc2)on1,?,19%,-15%,?
COc1cc(OC)cc(-c2c(C#Cc3ccsc3)c3cc(-c4ccc(C(N)=O)cc4)ccc3n2C)c1,1µM*,-3%,?,1.3µM*
O=c1[nH]c(/C=C\c2ccccc2F)nc(O)c1[N+](=O)[O-],13µM*,6%,17%,-9%
O=C(N/N=C/c1ccc(Br)cc1)c1ccc(Br)o1,36%,6%,-2%,39%
COc1cc2ncc(S(=O)(=O)c3ccccc3)c(N3CCC4(CC3)OCCO4)c2cc1OC,17%,-8%,?,?
NC1=NC[C@H](Cc2ccccc2)N1CCc1cccc(F)c1,3.7µM*,5%,13%,5.9µM*
CC(=O)N1CCn2c3ccc(C)cc3c3cccc1c32,50%,-9%,?,60%
O=C(NC1CCCC1)c1ccccc1OCc1ccccc1,-24%,-4%,7.9µM*,-38%
CC1CCCN(C2=C(NS(=O)(=O)c3ccc(Br)cc3)C(=O)c3ccccc3C2=O)C1 (stereo not drawn),2%,?,5%,?
COC(=O)CNC(=O)c1sc2ncn(CC(=O)Nc3ccc(C)c(Cl)c3)c(=O)c2c1C,?,0%,-2%,-16%
COc1ccc(-c2nc(-c3ccc(NC(=O)c4ccncc4)cc3)no2)cc1OC,-8%,-5%,?,-15%
Cc1nc(NCCc2ccc(O)cc2)c2nnn(Cc3ccccc3)c2n1,?,15%,?,-4%
CNC(=S)NNC(=O)c1ccccc1Br,9.3µM*,25%,16%,-16%
COC(CN(C(=O)CCl)C(C(=O)NC1CCCCC1)c1ccc(C)cc1)OC (stereo not drawn),-6%,12%,-8%,-12%
Cc1[nH]c(=S)[nH]c(=O)c1Cc1ccccc1,13µM*,15%,10%,28%
COc1cc(NC(=O)Cc2nn(C)c(=O)c3ccccc23)cc(OC)c1OC,10µM*,3%,?,13µM*
Cn1c(O)c(N=Nc2ccccc2[N+](=O)[O-])c2ccccc21,i,-11%,0%,77%
O=C(N/N=C/c1sc(N2CCOCC2)nc1-c1ccccc1)c1ccccc1Cl,?,-9%,8.9µM*,10µM*
SMILES,Pf growth 96h,AMA1-RON2 inh,HCV inh,Pf growth 48h
C[C@@H]1CCCCO[C@H](CN(C)C(=O)Nc2ccc(C(F)(F)F)cc2)[C@@H](C)CN([C@H](C)CO)C(=O)c2cc(NC(=O)c3ccncc3)ccc2O1,nt,7%,nt,nt
O=C(NCCCN1CCOCC1)c1c(F)c(F)c(F)c(F)c1F,1%,31%,7%,14%
COc1ccc(NC(=O)CN2c3cccc4cccc(c34)S2(=O)=O)cc1OC,nt,4%,nt,nt
COc1cc(/C=N\Nc2nc(-c3ccc(C)cc3)c(NC(C)=O)s2)ccc1O,5.9µM*,21%,-21%,10µM*
O=C(CN1CCN(C(=O)c2ccc(-c3nc4ccccc4s3)o2)CC1)Nc1ccc(F)cc1,13µM*,-8%,13µM*,12µM*
CC1CN(C(=O)CSc2nc(N)c(NC(=O)c3ccc(C(F)(F)F)cc3)c(=O)[nH]2)CC(C)O1 (stereo not drawn),nt,0%,nt,nt
CCCCCCNc1c([N+](=O)[O-])c(=O)sc2ccccc12,-10%,-7%,?,7.4µM*
N#Cc1ccc(N=c2ssnc2Cl)cc1,12µM*!,-11%,26%,43%
CC(C)(C)c1ccc(NC(=O)COC(=O)C2(C)CC2(Cl)Cl)cc1 (stereo not drawn),-20%,6%,11µM*,-11%
CCOc1ccc2nc(C)cc(Nc3cccc([N+](=O)[O-])c3)c2c1,1µM*,-7%,?,1.7µM*
COCCN(C(=O)COC(=O)CCOc1ccccc1)c1c(N)n(Cc2ccccc2)c(=O)[nH]c1=O,1%,1%,8%,12%
CCOC(=O)c1[nH]c(C)c(C(=O)Nc2cc(Cl)ccc2C)c1C,3%,-2%,1.3µM*,16%
S=C(Cc1ccccc1)Nc1ccccc1,nt,16%,11%,nt
CC(C)CNC(=O)C(=O)Nc1ccc2c(c1)N(S(=O)(=O)c1cccs1)CCC2,10µM*,-10%,?,?
CC(C)CC(NC(=O)c1ccc(C#CC(C)(C)O)s1)C(=O)O (stereo not drawn),59%,2%,18%,12%
CCN(CC)S(=O)(=O)c1cc(OC)c(Cl)cc1OC,-28%,-7%,-3%,-3%
O=C(O)C1C2CC(C(Br)C2Br)C1C(=O)O (stereo not drawn),nt,10%,11%,nt
Cc1cccnc1CN1CCN(C(=O)c2cc(COc3ccc4ncccc4c3)on2)CC1,?,31%,4µM*,8%
O=C(O)C(Cc1c[nH]c2ccccc12)N1CCS(=O)(=O)CC1 (stereo not drawn),7%,-3%,9%,0%

# Source: PubChem BioAssay (National Center for Advancing Translational Sciences (NCATS))
